From PubChem
An excerpt weighted towards active compounds, which were near 19% of everything screened.
Pf growth 96h – Primary qHTS for delayed death inhibitors of the malarial parasite plastid, 96 hour incubation | P. falciparum luciferase reporter growth, 96 h | Potency, µM (titrated, usually from 28.7 µM), for inactives: at the highest dose activity change, negative = inhibition, usual class: inhibitors | 320,000 tested, 6.9% active; further: potency means the concentration at half of the fitted maximal effect; on the % scale 0 is the no-effect control and ±100 the full control effect
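P. falciparum expressing integrated firefly luciferase grown in erythrocytes (2% hematocrit, 0.05% parasitemia final) with compounds for 96 hours at 37 C, 5% CO2. Growth inhibition read as loss of luminescence after adding luciferase detection reagent.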
CHX counter – Cycloheximide Counterscreen for Small Molecule Inhibitors of Shiga Toxin. 300,000 tested, 12% active. cell reporter, cycloheximide protein synthesis inhibition counterscreen. max response, %; in the data active means max response mostly above about 13%, no sharp cut-off; inactive means mostly below about 14%; further: read at 38.3 µM for the half of the compounds with a filed dose; 0% is about no effect
Pf growth 48h – Primary qHTS for delayed death inhibitors of the malarial parasite plastid, 48 hour incubation | Potency, µM (doses to about 28.7 µM), for the others: at the highest dose activity change, negative = inhibition, most hits filed as inhibitors | 310,000 tested, 5.9% active | P. falciparum luciferase growth in erythrocytes, 48 h; further: potency means the concentration at half of the fitted maximal effect; on the % scale 0 is the no-effect control and ±100 the full control effect
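In quantitative HTS format, infected erythrocytes bearing luciferase-reporter parasites were treated for a single generation at 37 C. Luminescence after adding detection reagent served as the growth measure.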
Marburg entry inh – qHTS for inhibitors of binding or entry into cells for Marburg Virus | Marburg virus pseudotyped entry inhibition, cell reporter | Potency, µM (series often up to 37.8 µM), for the others: top-dose activity change, negative = inhibition, most hits filed as inhibitors | 300,000 tested, 1.8% active | AID 540276, 2011; calls by dose curve; tested in HEK293 cells; further: potency means the concentration at half of the fitted maximal effect; on the % scale 0 is the no-effect control and ±100 the full control effect
Lassa entry inh – qHTS for Inhibitors of binding or entry into cells for Lassa Virus | 300,000 tested, 1.2% active | Potency, µM (series often up to 37.9 µM), for the others: top-dose activity change, negative = inhibition, actives largely listed as inhibitors | AID 540256, 2011 | Lassa virus pseudotype entry inhibition, cell reporter; calls by dose curve; tested in HEK293 cells; further: potency means the concentration at half of the fitted maximal effect; on the % scale 0 is the no-effect control and ±100 the full control effect; nearly all actives have a fitted effect of over 50% in size
Shiga inhibitor – A qHTS for Small Molecule Inhibitors of Shiga Toxin. Vero cells, Shiga toxin protein synthesis inhibition reporter. inhibition, % at 38.7 µM. 290,000 tested, 9.2% active. AID 2315, 2010; in the data active means inhibition mostly above about 28%, no sharp cut-off; inactive means mostly below about 43%; further: 0% is about no effect
An asterisk follows results filed as active; ? = inconclusive; / = no result given; [ ] = remark or other dose. Unless noted, the call rests on the fitted dose curve; in most records, active means well fitted inhibition curve with a large enough effect; inconclusive means small, poorly fitted or top-dose-only effect, or another doubt; inactive means no such curve, though single readings can be large or run the other way.

SMILES | Pf growth 96h | CHX counter | Pf growth 48h | Marburg entry inh | Lassa entry inh | Shiga inhibitor
Cc1sccc1/C=N/NC(=O)c1ccco1 | ? | 7 | -8% | / | / | -22
COC(=O)c1cccc(NC(=O)c2ccco2)c1 | ? | -3 | 116% | 18% | 0% | 4
COc1ccccc1-c1coc2c(CN3CCC(C)CC3)c(O)ccc2c1=O | ? | 7 | 12µM* | 28%[46.1 µM] | 24%[46.1 µM] | 27
CCOC(=O)c1c(NC(=O)Nc2ccc(C)cc2)sc2c1CCN(C)C2 | 3.7µM* | 18 | 12µM* | -15%[14.2 µM] | 1% | 31
O=C(CCc1nnc(CCCc2ccccc2)o1)NCC(F)(F)F | 0% | 36* | 15% | / | / | 39*
C=C1C(C)C2C(Cc3ccccc3)NC(=O)C23C(OC(C)=O)C=CC(C)(O)CC(C)CC=CC3C1O (stereo unspecified) | / | / | / | 4µM* | 2.2µM* | /
Cc1cc(NC(=O)COc2coc(CN3CCN(c4ccccc4F)CC3)cc2=O)no1 | 9.3µM* | / | ? | -1%[46.1 µM] | -10% | /
CS(=O)(=O)N1N=C(c2ccco2)CC1c1ccc(Cl)cc1Cl (stereo unspecified) | 5.2µM* | 2 | -5% | / | / | -4
C=CCc1cccc2ccc(=O)oc12 | 93% | -1 | 16% | 2% | 9% | 12
CC1(C)CC(c2nc(-c3ccccc3)cs2)CCS1 (stereo unspecified) | 3% | 16* | 7% | 6%[46.1 µM] | ? | -2
Cc1c(O)ccc(C(=O)COc2ccccc2F)c1O | ? | 30* | 14% | -25% | ? | 86*
CCOc1cc(N2CCOCC2)c(OCC)cc1NC(=O)c1ccc(OCc2c(C)noc2C)c(OC)c1 | ? | -2 | ? | -27% | ? | -9
COc1cc([N+](=O)[O-])ccc1NC(=O)COC(=O)c1n[nH]c2ccccc12 | 36% | -4 | 16% | -16% | 3% | 22
CN(CC(=O)Nc1ccc(F)cc1)C(=O)CN1C(=O)c2ccccc2C1=O | ? | / | 6% | 11% | 28% | /
O=S(=O)(NCCSCc1c(Cl)cccc1Cl)c1ccc2c(c1)OCCO2 | -2% | -1 | 21% | -26% | -7% | 10
COc1ccc(N2CCN(C(=O)C3Cc4ccccc4CN3C(=O)c3ccco3)CC2)cc1 (stereo unspecified) | ? | / | 8.3µM* | -28% | ? | /
COc1ccc(N2CS(=O)CC2=O)cc1 (stereo unspecified) | 34% | -1 | 8% | / | / | -5
Cc1ccccc1CSc1nsc(N)n1 | 6% | 13 | 3% | -22% | 17% | 26
NC(=O)COC(=O)c1ccc(Cl)c(S(=O)(=O)N2CCN(c3ccc(F)cc3)CC2)c1 | ? | -5 | 0% | / | / | 17
COc1ccc(S(=O)(=O)n2nc(OC(=O)c3ccc(C)cc3)cc2N)cc1 | / | 27* | -5% | 20% | -15% | 56
CCCCCOCC1CC(C/C(C)=N/Nc2nc(-c3ccccc3)cs2)C(=O)O1 (stereo unspecified) | 59% | 27* | ? | 5% | 12% | 69*
CC(C)NC(=S)N/N=C/c1cc(Br)ccc1O | 1.7µM* | 10 | 2.1µM* | ? | -9% | 20
CC(=O)Nc1ccc(S(=O)(=O)NCC(=O)NNC(=O)c2csc(N3CCOCC3)n2)cc1 | -13% | / | -11% | -2%[46.1 µM] | -17% | /
CCOC(=O)c1cc(-c2ccccc2)sc1NC(=O)C(C)(C)C | ? | -4 | 9.3µM* | -7% | 21% | 20
C=CCn1c(SCC(=O)Nc2ccc3c(c2)OCO3)nc2ccccc2c1=O | -30% | 10 | ? | 6% | 14% | -13
SMILES | Pf growth 96h | CHX counter | Pf growth 48h | Marburg entry inh | Lassa entry inh | Shiga inhibitor
CCOc1ccc(CN2CCN(c3ncnc4scc(-c5ccccc5)c34)CC2)cc1 | 1% | -4 | -15% | 0% | -18% | -20
Cc1ccc2nc(SCC(=O)NCc3cccs3)[nH]c2c1 | 11% | 11* | -7% | 9%[46.1 µM] | ? | 5
O=C(c1cccs1)N1CCc2ccccc2C1 | 22% | -2 | 13% | ? | 14% | 1
Brc1ccc(-c2cnc(-c3cccs3)o2)cc1 | -10% | 36* | 88% | ? | ? | 92*
Cc1sc(NC(=O)c2ccco2)c(C(c2ccncc2)N2CCOCC2)c1C (stereo unspecified) | ? | -2 | 10µM* | ? | -6% | -12
Cc1cc(=O)oc2c(C)c(OCC(=O)NCCCN3CCCC3=O)ccc12 | ? | -1 | 22% | / | / | 11
CC(=O)Nc1ccc(C=NNC(=O)C2CC2)cc1 | / | / | / | 15%[46.1 µM] | -4%[46.1 µM] | /
O=C(COc1ccc(F)cc1)N1CCCCCCC1 | ? | -2 | -7% | 30%[46.1 µM] | 13%[46.1 µM] | 15
O=C(N/N=C/c1ccc2c(c1)OCO2)c1cc2ccccc2o1 | 22% | 12* | 14% | / | / | 17
COc1ccc(-c2oc3ccccc3c2C#Cc2cncn2C)cc1 | 0.66µM* | / | 0.59µM* | / | / | /
COc1ccc(/C=C/C(=O)NC(=S)NNC(=O)c2c(-c3ccccc3)noc2C)cc1 | ? | -1 | 53% | ? | 0% | -2
Cc1[nH]nc(N=CC2=C(O)CC(c3ccco3)CC2=O)c1-c1ccccc1 (stereo unspecified) | 7.4µM* | 14* | ? | ? | -11%[46.1 µM] | 73
O=C1CNCc2[nH]c3ccccc3c2N1c1ccccc1 | / | 1 | 44% | ? | ? | -3
CCc1ccc(/C(C)=N/NC(=O)CNC(=O)/C=C/c2ccccc2OC)cc1 | 3% | -3 | -5% | ? | -28%[46.1 µM] | -6
CN1C(=O)/C(=C/C=C/c2ccco2)C(=O)NC1=S | 32% | -1 | 1% | / | / | -15
CC[C@H](C)[C@@H](CN[C@H](C)CNC)NCCC(c1ccccc1)c1ccccc1 | ? | -2 | ? | / | / | -3
O=C(NCc1cccs1)C1CCC(CNS(=O)(=O)c2ccc(Br)s2)CC1 (stereo unspecified) | 7.4µM* | 1 | / | -5% | -17% | -8
C=CCOc1ccc(C2=NO[C@@H]3[C@@H]4C[C@@H]([C@H]5C(=O)N(C)C(=O)[C@@H]45)[C@H]23)cc1 | -15% | 0 | -19% | / | / | -1
CCCC[C@]12Cc3cc(OC)c(OC)cc3[C@H](O1)C1=C(CC3(CCCCC3)OC1=O)O2 | / | / | / | -24%[14.2 µM] | / | /
Cc1cc(Br)ccc1NC(=O)c1cc2c(s1)-c1ccccc1SC2 | / | / | / | ? | -12%[46.1 µM] | /
Cc1ccc(/C=C/C(=O)c2ccc([N+](=O)[O-])o2)cc1 | -9% | / | ? | / | / | /
COc1ccc(/C(=N/O)C(C)(C)NO)cc1 | 8.3µM* | 1 | / | 14% | 0% | 3
